# From PubChem BioAssay AID588590 (National Center for Advancing Translational Sciences (NCATS), 2011)
# In all, about 390,000 compounds went through this assay and about 4,000 (1%) were called active. About 7% were inconclusive and are not listed. The call rests on the fitted dose curve; in most records, active means well fitted inhibition curve with a large enough effect; inconclusive means small, poorly fitted or top-dose-only effect, or another doubt; inactive means no such curve, though single readings can be large or run the other way. Many of the other results were omitted from the sample, so actives are more common in it than they were.
# Biological target: DNA polymerase iota (Homo sapiens) (UniProt Q9UNA4)
# Experiment: qHTS for Inhibitors of Polymerase Iota
# Settings: Pol iota fluorescent replication assay, 10 min; series mostly up to 115 µM; activity, negative = inhibition: at the top concentration
# In short: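 Fluorescent replication assay read twice, at 0 min and 10 min after adding 50 nM (final) substrate. Enzyme (10 nM) and compounds were first incubated 15 min at room temperature; enzyme-free buffer wells were negative controls.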
# Potency means the concentration at half of the fitted maximal effect.
# Chain of DNA polymerase iota (Homo sapiens) (Q9UNA4 whole entry, looked up): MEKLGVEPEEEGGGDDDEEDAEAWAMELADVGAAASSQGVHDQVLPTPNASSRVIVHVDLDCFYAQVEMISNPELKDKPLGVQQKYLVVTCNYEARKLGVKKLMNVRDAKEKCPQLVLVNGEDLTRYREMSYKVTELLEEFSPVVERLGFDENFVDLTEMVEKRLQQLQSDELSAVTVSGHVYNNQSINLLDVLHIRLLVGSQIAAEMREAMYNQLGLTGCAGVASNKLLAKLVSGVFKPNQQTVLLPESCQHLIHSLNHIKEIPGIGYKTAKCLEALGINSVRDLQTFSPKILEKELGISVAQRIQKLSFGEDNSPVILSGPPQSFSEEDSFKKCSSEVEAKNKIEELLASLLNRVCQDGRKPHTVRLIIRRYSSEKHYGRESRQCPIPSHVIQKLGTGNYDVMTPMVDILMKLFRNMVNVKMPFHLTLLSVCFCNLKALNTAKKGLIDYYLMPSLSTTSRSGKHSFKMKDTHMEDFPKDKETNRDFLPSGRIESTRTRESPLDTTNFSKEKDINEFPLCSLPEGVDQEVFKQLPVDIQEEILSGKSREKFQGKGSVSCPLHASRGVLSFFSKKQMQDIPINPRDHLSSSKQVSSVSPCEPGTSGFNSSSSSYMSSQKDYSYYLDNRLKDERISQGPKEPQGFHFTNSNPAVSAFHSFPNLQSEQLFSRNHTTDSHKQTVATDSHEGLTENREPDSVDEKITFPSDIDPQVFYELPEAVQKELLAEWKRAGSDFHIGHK
SMILES,"activity, negative = inhibition",Potency
CCOc1ccc(Nc2c(S(=O)(=O)c3ccccc3)cnc3ccccc23)cc1,-5.3% (inactive),–
C=CCNC(=O)CSc1nc2scc(-c3ccco3)c2c(=O)n1CC=C,–,44.7 µM (active)
C/C=C(\C)C(=O)N1CC2(CC(c3cccc(NC(=O)CCCCC)c3)=NO2)C[C@@H]1C(N)=O (stereo partly specified),-29.5% (inactive),–
CCCCCC(=O)Nc1ccc(S(=O)(=O)Nc2ccc(Cl)nn2)cc1,-8.6% (inactive),–
CCc1nn(CC(=O)Nc2cccc(C)c2C)c(=O)c2cc3sccc3n12,-1.22% (inactive),–
Cc1ccsc1-c1cc(C(=O)O)c2c(ccc3ccccc32)n1,83.5% (inactive),–
COc1cccc(CNC(=O)c2ccc3c(Cl)c4c(nc3c2)CCCC4)c1,–,89.1 µM (active)
CCCc1cc(-c2n[nH]c(=S)n2CC)c2ccccc2n1,3.81% (inactive),–
COc1ccccc1NC(=O)C1=C(C)Nc2ncnn2C1c1sccc1C (stereo unspecified),-10.5% (inactive),–
CCc1nnc(SCc2c(F)cccc2Cl)c2cc3sccc3n12,9.66% (inactive),–
COc1cc(CNCCSc2nnnn2C)ccc1OCc1c(F)cccc1Cl,-4.04% (inactive),–
CCc1ccc(NC(=O)c2sc3nc4c(cc3c2N)CN(CC)CC4)cc1,7.62% (inactive),–
COc1cccc2c1C(=O)c1c(O)c3c(c(O)c1C2=O)CC(O)(C(C)=NNC(=O)c1ccc(Cl)c(Cl)c1)CC3OC1CC(N)C(O)C(C)O1 (stereo unspecified),–,50.1 µM (active)
COC(=O)c1cc(NC(=O)c2cnc(SC)nc2-c2ccccc2)cc(C(=O)OC)c1,29.1% (inactive),–
COc1ccc(-c2nc(=N)sn2-c2ccccc2)cc1,-18.6% (inactive),–
C=C(C)C(=O)O[C@H]1C/C(C)=C\C(=O)/C=C(\C)[C@H](O)[C@@H]2OC(=O)C(=C)[C@@H]21,–,35.5 µM (active)
CCOc1cc2[nH]c(=O)n(Cc3ccc(C(=O)NCCN(CC)CC)cc3)c(=O)c2cc1OCC,22.6% (inactive),–
COc1cc(OC)cc(-c2nc3nc(C)c(CCC(=O)Nc4ccc(C)cc4)c(C)n3n2)c1,25.1% (inactive),–
Cc1ccc(N=C2NC(=O)/C(=C/C=C/c3ccco3)S2)cc1C,–,11.2 µM (active)
COCCCNC(=O)Cc1ccc(-n2c(C)nc3cccnc32)cc1,-18.4% (inactive),–
Cc1csc[n+]1CCC1CCCCC1,42.3% (inactive),–
COc1ccccc1CCNC(=O)c1cccn1-c1nnc(N2CCCCC2)s1,3.68% (inactive),–
O=C(NCCc1ccccn1)c1cc(-c2ccc(Cl)cc2)nc2ccccc12,-7.04% (inactive),–
CCc1nnc(NC(=O)CCC(=O)NCc2ccccc2OC)s1,14.9% (inactive),–

SMILES,"activity, negative = inhibition",Potency
CCOc1cc(C(=O)O)ccc1OCCOc1ccccc1,21.3% (inactive),–
Brc1nc2ncnc(NCc3ccco3)c2[nH]1,-12.7% (inactive),–
CC(=O)N1c2ccccc2N(Cc2ccc([N+](=O)[O-])cc2)C(=O)C1(C)C,18.7% (inactive),–
CCC(C)Cn1c(O)cc2nn(-c3nc4ccccc4s3)c(=O)c-2c1C (stereo unspecified),–,12.6 µM (active)
Cc1c(NC(=O)Nc2ccc(F)c(Cl)c2)c(=O)n(-c2ccccc2)n1C,6.61% (inactive),–
NC(=O)Nc1ccc(/C=C/c2ccnc3ccccc23)cc1,24.2% (inactive),–
CCCS(=O)(=O)C(=C1Nc2ccccc2N1)S(=O)(=O)CCC,2.05% (inactive),–
CC(/C=C/C1(O)C(C)CC(=O)CC1(C)C)OC1OC(CO)C(O)C(O)C1O (stereo unspecified),–,79.4 µM (active)
Cc1ccc2nc(COc3ccccc3NC(=O)Nc3ccc(F)c(Cl)c3)cc(=O)n2c1,35.4% (inactive),–
Cc1nn(C)c2c1c(C(F)(F)F)cc(=O)n2C(C)C(=O)NCc1ccc(Cl)cc1 (stereo unspecified),-26.1% (inactive),–
CCOC(=O)C1CCC(CN(Cc2ccc(OC)cc2)S(=O)(=O)c2ccc(F)c(C(=O)Nc3cc(C)ccc3C)c2)CC1 (stereo unspecified),-12.9% (inactive),–
C/C(=N\Nc1ccccc1)c1cccs1,14.5% (inactive),–
COc1ccc(-c2cc(C(F)(F)F)n3nc(-c4ccccc4)cc3n2)cc1OC,3.5% (inactive),–
CN(CCC#N)c1ccc(C=O)cc1,1.08% (inactive),–
O=C(CNC(=O)c1ccc2ccccc2c1)Nc1ncccc1O,32% (inactive),–
CC(C)(C)c1ccc(C(=O)NCC(c2ccco2)S(=O)(=O)c2ccc(F)cc2)cc1 (stereo unspecified),-3.42% (inactive),–
Cc1ccccc1NC(=O)Cn1c(=O)n(Cc2ccco2)c(=O)c2ccc(C(=O)NC3CCCC3)cc21,11.1% (inactive),–
Cc1cc(C)cc(OCC(=O)Nc2c(C(=O)c3ccccc3)oc3ccccc23)c1,13.4% (inactive),–
CN1CCOC1c1ccc(C2OCCN2C)cc1 (stereo unspecified),–,20 µM (active)
O=C(CCc1nc2sc3c(c2c(=O)[nH]1)CCCC3)NCC(=O)Nc1ccccc1Br,–,50.1 µM (active)
Cc1ccc(CCNC(=O)C2CCN(c3nnc(-n4cccc4CNc4ccc(C)cc4)s3)CC2)cc1,11.6% (inactive),–
CCOc1ccccc1NC(=O)Cn1c2ncccc2c(=O)n1-c1ccc(C)c(C)c1,8.51% (inactive),–
Cc1cc(C)cc(NS(=O)(=O)c2cc3c(cc2C)NC(=O)CO3)c1,2.58% (inactive),–
COc1ccccc1CNC(=O)c1ccc(CS(=O)c2ccccc2Cl)o1 (stereo unspecified),-3.31% (inactive),–

SMILES,"activity, negative = inhibition",Potency
CCCNC(=O)C(CC)n1nc(CC)n2c(cc3oc(C)cc32)c1=O (stereo unspecified),16.9% (inactive),–
CN(CC(=O)Nc1ccccc1F)S(=O)(=O)c1ccc2c(c1)c(=O)n(C)c(=O)n2C,-9.64% (inactive),–
Fc1ccc(-c2ccc(-c3nn4c(-c5ccco5)nnc4s3)o2)cc1,-5.94% (inactive),–
O=C(O)c1ccc2c(=O)n3c(nc2c1)/C(=C/c1ccc(Cl)c([N+](=O)[O-])c1)CC3,123% (inactive),–
COc1cc(C(CC(=O)NCCC(C)C)N2Cc3ccccc3C2=O)cc(OC)c1OC (stereo unspecified),5.25% (inactive),–
COc1cc(CCC(=O)OCC(=O)Nc2cccc(S(N)(=O)=O)c2)cc(OC)c1OC,13.9% (inactive),–
CC(=O)N1CCCc2cc(S(=O)(=O)N3CCC(C(=O)NCc4ccc(F)cc4)CC3)ccc21,25.4% (inactive),–
O=C(NC1CC(=O)N(c2ccc(Cl)cc2)C1)C1CCCC1 (stereo unspecified),5.35% (inactive),–
CCCC12CN3CC(C)(CN(C1)C3c1ccccc1Cl)C2=O (stereo unspecified),-15.2% (inactive),–
CN(C)S(=O)(=O)c1cccc(-c2nn(-c3ccccc3)cc2/C=C2\SC(=S)N(CC(=O)O)C2=O)c1,–,31.6 µM (active)
CC(C)(C)n1ncc2c(=O)n(Cc3ccc(C(=O)c4ccccc4)cc3)cnc21,24.5% (inactive),–
C=Cc1ccc(Cn2c(C(=O)OC)cc3sc(C)cc32)cc1,30% (inactive),–
C=CC1=C(C(=O)O)N2C(=O)[C@@H](NC(=O)/C(=N\OCC(=O)O)c3csc(N)n3)[C@H]2SC1,–,50.1 µM (active)
CN(C(=N)N)c1ccc(/C=C2\C=Cc3ccccc32)cc1,4.23% (inactive),–
CCNC(=O)CC1C(=O)N(c2ccc(F)cc2)C(=O)N1Cc1ccc(C)cc1 (stereo unspecified),23.2% (inactive),–
COc1cccc2c1cc1c(=O)n(CC(=O)N3CCN(c4ccccc4)CC3)nc(C)n12,-0.0822% (inactive),–
Cc1nnc(SCC(=O)Nc2ccc(S(=O)(=O)Nc3ccc(Cl)nn3)cc2)s1,–,28.2 µM (active)
CCOc1ccc(N(C)S(=O)(=O)c2cc(-c3cnc(C)o3)ccc2OC)cc1,10.1% (inactive),–
O=C(N/N=C/c1cccc(OC(=O)c2ccc([N+](=O)[O-])cc2)c1)c1cccnc1,148% (inactive),–
CCOC(=O)c1ccc(NC(=O)c2csc3c2CCCCC3)cc1,45.5% (inactive),–
CCN(CC)S(=O)(=O)c1ccc2c(c1)N(CC(=O)NCc1ccccc1)C(=O)CS2,13.7% (inactive),–
O=S(=O)(c1ccc2nc(N3CCN(c4cccc(Cl)c4)CC3)ccc2c1)N1CCCCC1,-5.47% (inactive),–
CC/C=C/C(=O)N1CC2(CC(c3cccc(NC(=O)CC)c3)=NO2)C[C@H]1C(N)=O (stereo partly specified),13.9% (inactive),–
COc1ccc(-c2[nH]c3c(c2-c2c(-n4cccc4)n(C)c(=O)n(C)c2=O)c(=O)n(C)c(=O)n3C)cc1,33.3% (inactive),–

SMILES,"activity, negative = inhibition",Potency
COc1ccccc1-n1c(-c2cc(-c3ccco3)[nH]n2)n[nH]c1=S,–,8.91 µM (active)
Cc1ccnc(-n2sc3ccccc3c2=O)n1,–,25.1 µM (active)
Cc1cccc(NC(=O)CSc2nc(-c3ccco3)cc(C(F)(F)F)n2)c1C,15.3% (inactive),–
CC1=C(C)C(=O)OC(C(C)C2CCC3C4CC=C5CC(OC6OC(COC7OC(CO)C(O)C(O)C7O)C(O)C(O)C6O)CC(O)C5(C)C4CCC23C)C1 (stereo unspecified),-19.9% (inactive),–
O=C(CN1C(=O)CCn2nc(-c3ccccc3)cc21)NCc1ccccc1,15.2% (inactive),–
CN(C)NC(=O)C(NC(=O)c1ccc(N)cc1)C12CC3CC(CC(C3)C1)C2 (stereo unspecified),–,35.5 µM (active)
CCN(C(=O)Cn1c(=O)nc(-c2ccccc2)c2cc(Cl)ccc21)c1cccc(C)c1,24.1% (inactive),–
O=C(c1cc2ccccc2s1)N1CCN(c2ccccn2)CC1,29.9% (inactive),–
NS(=O)(=O)c1ccc(NS(=O)(=O)/C=C/c2ccccc2)cc1,30% (inactive),–
Cc1ccc(OCC(=O)NCCCNC(=O)c2cccnc2)cc1C,-14.2% (inactive),–
COC(=O)c1cc2occc2n1Cc1nc(-c2ccc(C)cc2)oc1C,-13.4% (inactive),–
O=C(NNc1c2ccccc2nc2ccccc12)c1cc2ccccc2cc1O,–,39.8 µM (active)
COc1ccc2c(c1)c(=Cc1ccc(N(C)C)cc1)c1cc(-c3ccccc3)[n+](C)n12,–,39.8 µM (active)
O=C1Nc2ccc([N+](=O)[O-])cc2C1=Nc1cccc(CO)c1,–,7.94 µM (active)
Cc1ccc(-c2nc(Cn3c(=O)cc(-c4ccccc4)c4c(C)nn(C)c43)c(C)o2)cc1,-6.95% (inactive),–
CCOc1ccc(NC(=O)c2ncoc2-c2ccco2)cc1,2.03% (inactive),–
Cc1cc(/C=C2/SC(=O)N(CC(=O)OC(C)C)C2=O)c(C)n1C,-4.85% (inactive),–
Cc1ccc(C(=O)NNc2ncnc3ccccc23)cc1,-4.31% (inactive),–
Cc1ccc(C)c(N2CCN(C(=O)Cn3nc(C)c4sc5ccccc5c4c3=O)CC2)c1,13.8% (inactive),–
Cn1c(=O)c2c(-c3ccccc3Br)n(Cc3ccccc3)cc2n(C)c1=O,4.59% (inactive),–
COc1c(O)cc2oc(-c3ccc(O)c(O)c3)cc(=O)c2c1O,–,7.94 µM (active)
C=CCOc1c(Br)cc(/C=N\n2nnnc2N)cc1OC,8.73% (inactive),–
CCc1ccc(N2CC(C(=O)Nc3ccc(S(=O)(=O)Nc4nccs4)cc3)CC2=O)cc1 (stereo unspecified),7.88% (inactive),–
CC(=O)Nc1ccc(NC(=O)C2CCCN(S(=O)(=O)c3ccc4c(c3)CCCC(=O)N4)C2)cc1 (stereo unspecified),2.46% (inactive),–
